{"source": "PubChem BioAssay (NCI)", "note": "The panel holds about 79,000 compounds, 15% with a hit somewhere; the sample as a whole holds those more often. A number with no mark means an inactive call. Calls of active or inactive are those of the source. Rule as the data show it: active = growth inhibition above about 70%; inactive = the rest.", "data": [{"assay": "NCI Yeast Anticancer Drug Screen. Data for the rad50 strain (AID 155);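 also: 0% = growth of vehicle-only cultures of the same strain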", "conditions": "S. cerevisiae rad50 strain growth inhibition; at 50.0 µM (retest, dose inferred, filed as 5.0); active compounds read high", "in_short": "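Inhibition values express reduced yeast growth in compound-treated cultures relative to vehicle-treated controls.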", "values": [{"smiles": "COc1ccc2c(Cc3cc(Cl)ccc3O)cncc2c1O", "growth inhibition": "32%"}, {"smiles": "Cc1ccc(NNC2=NC(=S)NC(=O)C2)cc1", "growth inhibition": "97% (active)"}, {"smiles": "CC#CC(=O)Nc1ccccc1CC(c1c[nH]c2ccccc12)c1c[nH]c2ccccc12", "growth inhibition": "50%"}, {"smiles": "COC(=O)c1c2oc3c(C(=O)OC)cccc3nc-2cc(N)c1=O", "growth inhibition": "19%"}, {"smiles": "CCCCCC(=O)NNc1ccccc1", "growth inhibition": "89% (active)"}, {"smiles": "CN(C)CCNc1ccc2nnn3c4ccc(O)cc4c(=O)c1c23", "growth inhibition": "51%"}, {"smiles": "COc1ccc2c(c1)C(=O)C[C@@H]1[C@](C)(C#N)CCC[C@]21C", "growth inhibition": "31%"}, {"smiles": "CCC(=O)c1cc2ccccc2c2ccccc12", "growth inhibition": "44%"}, {"smiles": "O=C1OCCCOC(=O)c2cc(ccc2O)OCC#CC#CCOc2ccc(O)c1c2", "growth inhibition": "-6%"}, {"smiles": "Nc1nc(Cl)cc(NCC2(CO)CC(CCCc3ccccc3)C2)n1", "note": "(stereo not given)", "growth inhibition": "26%"}, {"smiles": "NNC(=S)Nc1ccccc1", "growth inhibition": "5%"}, {"smiles": "CCOC(=O)c1ccc(N=Cc2cc(Cl)cc(Cl)c2O)cc1", "growth inhibition": "99% (active)"}, {"smiles": "CC(C(=O)N1C(=O)N(C(=O)C(C)C(O)c2ccccc2)C(c2ccccc2)C1c1ccccc1)C(O)c1ccccc1", "note": "(stereo not given)", "growth inhibition": "91% (active)"}, {"smiles": "CC(C)(C)CC(C)(C)N[P+](NC(C)(C)CC(C)(C)C)(NC(C)(C)CC(C)(C)C)NC(C)(C)CC(C)(C)C", "growth inhibition": "98% (active)"}, {"smiles": "C/C(=N\\NC(=S)N1CCCC1)c1cnccn1", "growth inhibition": "98% (active)"}, {"smiles": "N=C(N)c1ccc(OCCCCOc2ccc(N)cc2Cl)cc1", "growth inhibition": "89% (active)"}, {"smiles": "CCCCCC(CN(C)C)C(O)/C=C\\c1ccccc1", "note": "(stereo not given)", "growth inhibition": "-8%"}, {"smiles": "CC1(CO)CCCC2(C)C3=C(CCCC3)CCC12", "note": "(stereo not given)", "growth inhibition": "94% (active)"}, {"smiles": "O=C(CCCl)Nc1cc2ccccc2oc1=O", "growth inhibition": "-19%"}, {"smiles": "O=[N+]([O-])c1ccccc1N=Nc1c(O)[nH]c2cccc(C(F)(F)F)c12", "growth inhibition": "86% (active)"}, {"smiles": "CCCCCCCCC1OC1CCCCCCCC(=O)OCC1CO1", "note": "(stereo not given)", "growth inhibition": "-11%"}, {"smiles": "CCN(CC)CCNc1ccc(C)c2sc3c(OC)cccc3c(=O)c12", "growth inhibition": "22%"}, {"smiles": "OC(CCN1CCOCC1)c1ccc(Sc2ccccc2)cc1", "note": "(stereo not given)", "growth inhibition": "29%"}, {"smiles": "[Cl-].[La+3].[O-]/N=C(\\c1ccccc1)c1ccccn1.[O-]/N=C(\\c1ccccc1)c1ccccn1.[O-]/N=C(\\c1ccccc1)c1ccccn1", "growth inhibition": "63%"}, {"smiles": "COc1ccc(NC(=O)CSC(N)=O)cc1", "growth inhibition": "12%"}, {"smiles": "Fc1cccc(CSc2ncnc3c2ncn3C2CCCS2)c1", "note": "(stereo not given)", "growth inhibition": "70% (active)"}, {"smiles": "CC/C(=C(\\CC)c1ccc(OCCN2CCOCC2)cc1)c1ccc(OCCN2CCOCC2)cc1", "growth inhibition": "63%"}, {"smiles": "O=[N+]([O-])c1c(Cl)ccc2nsnc12", "growth inhibition": "97% (active)"}, {"smiles": "COc1ccccc1NC(=O)/C(=C\\N1C(=O)/C(=C/c2cc(OC)c(OC)c(OC)c2)SC1=S)C(C)=O", "growth inhibition": "9%"}, {"smiles": "O=CNC(CCCC(=O)O)Cc1cc2ccccc2c2ccccc12", "note": "(stereo not given)", "growth inhibition": "17%"}, {"smiles": "C=C1CC2(CCCC3(CC(=C)C(=O)O3)C2(C)C)OC1=O", "note": "(stereo not given)", "growth inhibition": "96% (active)"}, {"smiles": "CCOC(=O)Nc1cc(NC(C)/C(=N/O)c2ccccc2)c([N+](=O)[O-])c(N)n1", "note": "(stereo not given)", "growth inhibition": "97% (active)"}, {"smiles": "O=C(N=Nc1cccc(Cl)c1)NNc1cccc(Cl)c1", "growth inhibition": "98% (active)"}, {"smiles": "Oc1ccc2c(ccc3ccccc32)c1", "growth inhibition": "98% (active)"}, {"smiles": "CCc1cccc(C(C)(C)C)c1NC(=S)/N=C/C(C(=O)c1ccccc1)=C(\\O)c1ccccc1", "growth inhibition": "70% (active)"}, {"smiles": "NC(=S)N/N=C/c1cn(CCCl)c2ccccc12", "growth inhibition": "30%"}, {"smiles": "COC1=Nc2ccccc2S(=O)(=O)C=C1", "growth inhibition": "87% (active)"}, {"smiles": "O=C1C2C3C=CC(C3)C2C(=NS(=O)(=O)c2ccccc2)C2C3C=CC(C3)C12", "note": "(stereo not given)", "growth inhibition": "9%"}, {"smiles": "NC(=Nc1ccccc1)c1ccc2c(c1)c1c(n2Cc2ccccc2)CCCC1", "growth inhibition": "99% (active)"}, {"smiles": "NN=C(CC(O)(C(F)(F)Cl)C(F)(F)Cl)CC(O)(C(F)(F)Cl)C(F)(F)Cl", "growth inhibition": "99% (active)"}]}]}
